# Source: PubChem BioAssay (EPA / NIEHS)
# Active and inactive are the calls of the source. The calls were made as follows: active = hit-call score of the fitted dose curve at least 0.9, where 1 is the maximum; inactive = score below 0.9.
# How the values were obtained:
# [1] = read-out: TIMP metallopeptidase inhibitor 2 (TIMP2), TIMP2 (gene 7077); assay: BSK_KF3CT_TIMP2: BioMAP Diversity Plus: KF3CT Assay for TIMP metallopeptidase inhibitor 2 (TIMP2) Biomarker Activity (AID 2283071); conditions: primary human keratinocytes with fibroblasts; actives raise or lower the signal
# Summary of the method: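 Keratinocyte–fibroblast co-culture, 24 h exposure; TIMP-2 ELISA, DMSO-normalised bidirectional fit. Parallel SRB (0.1%, TCA-fixed, 560 nm) total-protein staining gauges cytotoxicity.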
# [2] = read-out: C-C motif chemokine 2 (Homo sapiens) (UniProt P13500); assay: BSK_KF3CT_MCP1: BioMAP Diversity Plus: KF3CT Assay for Monocyte Chemoattractant Protein 1 (MCP1/CCL2) Biomarker Activity (AID 2283073); conditions: primary human keratinocytes with fibroblasts; actives raise or lower the signal
# Summary of the method: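 Keratinocytes and foreskin fibroblasts were co-cultured, dosed with chemical, and sampled 24 h later. MCP-1 was quantified by ELISA, and the endpoint was analyzed with bidirectional fitting using DMSO as negative control.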
# [3] = read-out: Matrix Metallopeptidase 9 (MMP9), MMP9 (gene 4318); assay: BSK_KF3CT_MMP9: BioMAP Diversity Plus: KF3CT Assay for Matrix Metallopeptidase 9 (MMP9) Biomarker Activity (AID 2283074); conditions: primary human keratinocytes with fibroblasts; actives raise or lower the signal;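 as to AC50: MMP9 protein level quantified by ELISA in the co-culture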
# Summary of the method: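 Human keratinocyte and foreskin fibroblast co-culture exposed to chemicals for 24 h; MMP9 biomarker measured by ELISA, bidirectional fitting relative to DMSO; cytotoxicity tracked by SRB total protein staining in parallel cultures.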
# [4] = read-out: urokinase plasminogen activator (uPA), PLAU (gene 5328); assay: BSK_KF3CT_uPA: BioMAP Diversity Plus: KF3CT Assay for urokinase plasminogen activator (uPA) Biomarker Activity (AID 2283075); conditions: primary human keratinocytes with fibroblasts; actives raise or lower the signal
# Summary of the method: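 Primary human keratinocyte/foreskin fibroblast co-culture exposed to chemical; uPA measured by ELISA at 24 h. Bidirectional fit versus DMSO, with parallel SRB total-protein staining for cytotoxicity.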
# CD40, CD40 (gene 958) [5] = assay: BSK_LPS_CD40: BioMAP Diversity Plus: LPS Assay for CD40 Biomarker Activity (AID 2283076); conditions: primary human HUVEC with PBMC; actives raise or lower the signal
# Summary of the method: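 CD40 signal, measured by ELISA, is fitted in both directions relative to DMSO vehicle. The system is an LPS-driven human vascular primary co-culture of endothelial cells and PBMC, sampled 24 h after compound addition.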
# [6] = read-out: E-selectin (Homo sapiens) (UniProt P16581); assay: BSK_LPS_Eselectin: BioMAP Diversity Plus: LPS Assay for Eselectin Biomarker Activity (AID 2283077); conditions: primary human HUVEC with PBMC; actives raise or lower the signal
# Summary of the method: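 Signal of E-selectin, detected by ELISA, served as the endpoint; cells were umbilical vein endothelium with PBMC, read 24 h after treatment. DMSO defined baseline, and both increases and decreases were fitted.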
# [7] = read-out: Interleukin-8 (IL8), CXCL8 (gene 3576); assay: BSK_LPS_IL8: BioMAP Diversity Plus: LPS Assay for Interleukin-8 (IL8) Biomarker Activity (AID 2283078); conditions: primary human HUVEC with PBMC; actives raise or lower the signal
# Summary of the method: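 Endothelial cells and PBMC from human donors are co-cultured, treated with chemicals and LPS, then assayed for IL-8 by ELISA after 24 h. Parallel SRB staining (0.1% SRB after 10% TCA fixation, 560 nm) flags cytotoxicity.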
# [8] = BSK_LPS_SRB: Viability Assessment in the BioMAP Diversity Plus: LPS Assay (AID 2283079); conditions: primary human HUVEC with PBMC;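 also: total protein by sulforhodamine B absorbance as a cytotoxicity measure; measured one day after compound addition; fitted in both directions against DMSO so loss or gain of signal counts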
# Summary of the method: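 Overt cytotoxicity was gauged by sulforhodamine B total-protein staining in a primary human vascular endothelial and mononuclear cell co-culture 24 h post-dosing. Activity was fitted in both directions relative to DMSO.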
# [9] = read-out: Interleukin-1 alpha (IL1a), IL1A (gene 3552); assay: BSK_LPS_IL1a: BioMAP Diversity Plus: LPS Assay for Interleukin-1 alpha (IL1a) Biomarker Activity (AID 2283080); conditions: primary human HUVEC with PBMC; actives raise or lower the signal
# Summary of the method: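 Measured: IL-1 alpha via ELISA at 24 h in LPS-activated human umbilical vein endothelium–PBMC co-culture. Baseline: DMSO, bidirectional fitting.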
# [10] = read-out: Monocyte Chemoattractant Protein-1 (MCP1), CCL2 (gene 6347); assay: BSK_LPS_MCP1: BioMAP Diversity Plus: LPS Assay for Monocyte Chemoattractant Protein-1 (MCP1) Biomarker Activity (AID 2283081); conditions: primary human HUVEC with PBMC; actives raise or lower the signal;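 as to AC50: secreted MCP-1 protein quantified by ELISA in culture supernatant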
# Summary of the method: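 LPS-stimulated HUVEC/PBMC co-culture; chemical, 24 h; MCP-1 by ELISA; bidirectional fit vs DMSO; cytotoxicity via SRB (0.1% stain, 10% TCA fix, 560 nm) in parallel wells.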
# [11] = read-out: Macrophage colony-stimulating factor (MCSF), CSF1 (gene 1435); assay: BSK_LPS_MCSF: BioMAP Diversity Plus: LPS Assay for Macrophage colony-stimulating factor (MCSF) Biomarker Activity (AID 2283083); conditions: primary human HUVEC with PBMC; actives raise or lower the signal
# Summary of the method: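 Compound is added to a human vascular primary co-culture of umbilical vein endothelium and blood mononuclear cells. After 24 h, M-CSF is quantified by ELISA. Signal changes are fitted in both directions against DMSO.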
# [12] = read-out: Tissue Factor, F3 (gene 2152); assay: BSK_LPS_TissueFactor: BioMAP Diversity Plus: LPS Assay for Tissue Factor Biomarker Activity (AID 2283084); conditions: primary human HUVEC with PBMC; actives raise or lower the signal
# Summary of the method: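 In this co-culture system of umbilical vein endothelium with PBMC, stimulated with LPS, cell-surface CD142 is detected by ELISA at 24 h. Endpoint values derive from bidirectional fitting, DMSO serving as baseline.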
# [13] = read-out: Vascular cell adhesion molecule 1 (VCAM1), VCAM1 (gene 7412); assay: BSK_LPS_VCAM1: BioMAP Diversity Plus: LPS Assay for Vascular cell adhesion molecule 1 (VCAM1) Biomarker Activity (AID 2283086); conditions: primary human HUVEC with PBMC; actives raise or lower the signal
# Summary of the method: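 Primary human vascular co-culture (umbilical vein endothelium plus PBMC) stimulated with LPS received chemical; 24 h later VCAM-1 was read by ELISA. Overt cytotoxicity was assessed by sulforhodamine B staining of parallel cultures at the same time point.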
# CD40, CD40 (gene 958) [14] = assay: BSK_SAg_CD40: BioMAP Diversity Plus: SAg Assay for CD40 Biomarker Activity (AID 2283088); conditions: primary human HUVEC with PBMC; actives raise or lower the signal
# Summary of the method: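 Fluorescence ELISA read-out of CD40 from umbilical vein endothelium plus peripheral blood mononuclear cells, sampled 24 h after dosing. Values come from bidirectional curve fitting with DMSO as baseline.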
# CD69, CD69 (gene 969) = assay: BSK_SAg_CD69: BioMAP Diversity Plus: SAg Assay for CD69 Biomarker Activity (AID 2283089); conditions: primary human HUVEC with PBMC; actives raise or lower the signal;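 as to AC50: cell surface CD69 protein quantified by ELISA with fluorescence detection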
# Summary of the method: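 Values derive from bidirectional fitting relative to DMSO vehicle. Cells: umbilical vein endothelium plus peripheral blood mononuclear cells, treated 24 h before fluorescent ELISA for CD69.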
# [15] = read-out: Monocyte Chemoattractant Protein-1 (MCP1), CCL2 (gene 6347); assay: BSK_SAg_MCP1: BioMAP Diversity Plus: SAg Assay for Monocyte Chemoattractant Protein-1 (MCP1) Biomarker Activity (AID 2283090); conditions: primary human HUVEC with PBMC; actives raise or lower the signal
# Summary of the method: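 MCP-1 levels in the endothelial–PBMC SAg co-culture were quantified by ELISA at 24 h post-dosing; both increases and decreases versus DMSO scored. Cytotoxicity monitored by SRB total protein in parallel cultures.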
# [16] = read-out: Tumor necrosis factor (Homo sapiens) (UniProt P01375); assay: BSK_LPS_TNFa: BioMAP Diversity Plus: LPS Assay for Tumour Necrosis Factor alpha (TNFa) Biomarker Activity (AID 2283085); conditions: primary human HUVEC with PBMC; actives raise or lower the signal
# Summary of the method: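 Primary human vascular co-culture of HUVEC and PBMC; TNFa ELISA 24 h after treatment, analysed as increase or decrease relative to DMSO control.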
# CD38, CD38 (gene 952) = assay: BSK_SAg_CD38: BioMAP Diversity Plus: SAg Assay for CD38 Biomarker Activity (AID 2283087); conditions: primary human HUVEC with PBMC; actives raise or lower the signal
# Summary of the method: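 Fluorescence ELISA of cell-surface CD38 served as the read-out, with either increase or decrease fitted against DMSO controls. Cells were a human umbilical vein endothelium plus PBMC co-culture under SEB/TSST-1 stimulation, measured 24 h after dosing.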
# [17] = BSK_LPS_PGE2: BioMAP Diversity Plus: LPS Assay for Prostaglandin E2 (PGE2) Biomarker Activity (AID 2283082); conditions: primary human HUVEC with PBMC; actives raise or lower the signal
# Summary of the method: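 Endpoint derived from bidirectional curve fitting versus DMSO of ELISA-measured PGE2 in LPS-stimulated human primary vascular co-culture (HUVEC with PBMC) harvested at 24 h.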
# Chain of E-selectin (Homo sapiens) (P16581 whole entry, looked up): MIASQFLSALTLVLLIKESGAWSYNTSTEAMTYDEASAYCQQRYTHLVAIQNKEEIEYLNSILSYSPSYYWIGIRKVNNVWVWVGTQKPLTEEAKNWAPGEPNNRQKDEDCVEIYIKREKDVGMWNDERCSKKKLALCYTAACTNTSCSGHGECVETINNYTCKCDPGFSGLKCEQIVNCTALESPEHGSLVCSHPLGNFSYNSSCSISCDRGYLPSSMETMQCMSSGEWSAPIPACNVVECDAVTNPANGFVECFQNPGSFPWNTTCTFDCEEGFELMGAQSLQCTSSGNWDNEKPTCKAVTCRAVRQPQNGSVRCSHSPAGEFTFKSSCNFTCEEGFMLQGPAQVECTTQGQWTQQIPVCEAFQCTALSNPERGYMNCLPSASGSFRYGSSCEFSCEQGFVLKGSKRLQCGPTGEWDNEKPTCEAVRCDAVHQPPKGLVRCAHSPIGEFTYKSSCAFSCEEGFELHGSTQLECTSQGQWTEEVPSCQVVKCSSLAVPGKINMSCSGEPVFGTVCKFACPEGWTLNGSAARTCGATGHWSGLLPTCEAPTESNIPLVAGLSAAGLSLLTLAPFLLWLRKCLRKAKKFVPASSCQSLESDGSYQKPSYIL
# Chain of Tumor necrosis factor (Homo sapiens) (P01375 whole entry, looked up): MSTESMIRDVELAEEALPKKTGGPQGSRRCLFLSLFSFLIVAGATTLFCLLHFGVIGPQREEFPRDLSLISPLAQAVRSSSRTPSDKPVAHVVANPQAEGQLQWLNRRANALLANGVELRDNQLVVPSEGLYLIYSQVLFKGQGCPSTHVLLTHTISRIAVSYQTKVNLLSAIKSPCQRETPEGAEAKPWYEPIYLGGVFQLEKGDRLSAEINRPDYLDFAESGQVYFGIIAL
smiles,measurement,setting,value
Oc1c(Cl)cc(Cl)c(Cl)c1Cc1c(O)c(Cl)cc(Cl)c1Cl,AC50,[1],1.79 µM (active)
same,AC50,[2],5.44 µM (active)
same,AC50,[3],0.74 µM (active)
same,AC50,[4],2.99 µM (active)
same,AC50,"CD40, CD40 (gene 958) [5]",6.43 µM (active)
same,AC50,[6],22.8 µM (active)
same,AC50,[7],15.3 µM (active)
same,AC50,[8],14.1 µM (active)
same,AC50,[9],9.2 µM (active)
same,AC50,[10],32.5 µM (active)
same,AC50,[11],11.6 µM (active)
same,AC50,[12],27.7 µM (active)
same,AC50,[13],22.6 µM (active)
same,AC50,"CD40, CD40 (gene 958) [14]",7.61 µM (active)
same,AC50,"CD69, CD69 (gene 969)",5.19 µM (active)
same,AC50,[15],5.46 µM (active)
O=C1OC2(c3ccccc31)c1ccc(O)c(Br)c1Oc1c2ccc(O)c1Br,AC50,[1],20 µM (active)
same,AC50,[2],20 µM (active)
same,outcome,[3],inactive
same,outcome,[4],inactive
same,AC50,"CD40, CD40 (gene 958) [5]",20 µM (active)
same,AC50,[6],24.5 µM (active)
same,outcome,[7],inactive
same,outcome,[8],inactive
same,AC50,[9],20 µM (active)
same,AC50,[10],20 µM (active)
same,AC50,[11],20 µM (active)
same,AC50,[12],20 µM (active)
same,AC50,[13],20 µM (active)
same,AC50,"CD40, CD40 (gene 958) [14]",28.8 µM (active)
same,AC50,"CD69, CD69 (gene 969)",20 µM (active)
same,AC50,[15],20 µM (active)
IC(I)I,outcome,[1],inactive
same,outcome,[2],inactive
same,outcome,[3],inactive
same,outcome,[4],inactive
same,outcome,"CD40, CD40 (gene 958) [5]",inactive
same,outcome,[6],inactive
same,outcome,[7],inactive
same,outcome,[8],inactive
same,outcome,[9],inactive
same,outcome,[10],inactive
same,outcome,[11],inactive
same,outcome,[12],inactive
same,outcome,[16],inactive
same,outcome,[13],inactive
same,outcome,"CD38, CD38 (gene 952)",inactive
same,outcome,"CD40, CD40 (gene 958) [14]",inactive
same,outcome,"CD69, CD69 (gene 969)",inactive
same,outcome,[15],inactive
CCCCOC(=O)CCCCCCCC(=O)OCCCC,outcome,[1],inactive
same,outcome,[2],inactive
same,outcome,[3],inactive
same,outcome,[4],inactive
same,outcome,"CD40, CD40 (gene 958) [5]",inactive
same,outcome,[6],inactive
same,outcome,[7],inactive
same,outcome,[8],inactive
same,outcome,[9],inactive
same,outcome,[10],inactive
same,outcome,[17],inactive
same,outcome,[11],inactive
same,outcome,[12],inactive
same,outcome,[13],inactive
same,outcome,"CD40, CD40 (gene 958) [14]",inactive
same,outcome,[15],inactive
CCN(CC)C(=O)N(CC)CC,outcome,[1],inactive
same,outcome,[2],inactive
same,outcome,[3],inactive
same,outcome,[4],inactive
same,outcome,"CD40, CD40 (gene 958) [5]",inactive
same,outcome,[6],inactive
same,outcome,[7],inactive
same,outcome,[8],inactive
same,outcome,[9],inactive
same,outcome,[10],inactive
same,outcome,[11],inactive
same,outcome,[12],inactive
same,outcome,[16],inactive
same,outcome,[13],inactive
same,outcome,"CD40, CD40 (gene 958) [14]",inactive
same,outcome,"CD69, CD69 (gene 969)",inactive
same,outcome,[15],inactive
C=CC(C)(O)CCC=C(C)C (centres undefined),outcome,[1],inactive
same,outcome,[2],inactive
same,outcome,[3],inactive
same,outcome,[4],inactive
same,outcome,"CD40, CD40 (gene 958) [5]",inactive
same,outcome,[6],inactive
same,outcome,[7],inactive
same,outcome,[8],inactive
same,outcome,[9],inactive
same,outcome,[10],inactive
same,outcome,[11],inactive
same,outcome,[12],inactive
same,outcome,[13],inactive
same,outcome,"CD40, CD40 (gene 958) [14]",inactive
same,outcome,"CD69, CD69 (gene 969)",inactive
same,outcome,[15],inactive
